High-throughput results: PubChem BioAssay, National Center for Advancing Translational Sciences (NCATS)
ELG1 DNA repair – blocks ELG1-dependent DNA repair in HEK293T cells. HEK293T ELG1-luciferase reporter, luminescence, 16 h; DNA damage induced by 5-fluorouridine. Potency, µM (highest dose often 46.1 µM), for inactives: at the top dose activity change, negative = inhibition, hits mostly inhibitors. hit rate 2.3% among 330,000; also: % is scaled to controls: 0 for no effect and ±100 for the full control effect; nearly all actives have a fitted effect of over 55% in size
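Step one: seed 2,000 cells per well. Step two: pin-transfer compound or DMSO alongside 5-fluorouridine. Step three: incubate 16 hr, 37 °C, 5% CO2. Step four: add ONE-Glo, wait 30 min, read luminescence.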
SW480 rerep – induces DNA re-replication in SW480 colon adenocarcinoma cells; SW480 DNA re-replication, Hoechst DNA content imaging, 48 h; Potency, µM (series often up to 46.1 µM), inactives show at the top dose re-replication activation, actives largely listed as activators; hit rate 1.8% among 340,000; also: % of control where 0% means no effect; nearly all actives have a fitted effect of over 55% in size
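Per well, 250 cells were exposed to pinned compound for 48 hr. Nuclear DNA was visualised with Hoechst (40 min, 37 C) and total object intensity recorded by fluorescence scanning.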
KB-3-1 cytotox – KB-3-1 parental cell cytotoxicity; KB-3-1 viability, CellTiter-Glo ATP luminescence, 72 h; Potency, µM (doses to about 46.1 µM), actives largely listed as cytotoxic; hit rate 1.4% among 400,000; AID 1347075; also: % is scaled to controls: 0 for no effect and ±100 for the full control effect; nearly all actives have a fitted effect of over 60% in size
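Using CellTiter-Glo luminescence, growth of non-resistant KB-3-1 adenocarcinoma cells is assessed 72 h after pin-tool compound addition at 37 °C. Normalized responses across the concentration series yield fitted curves.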
KB-V1 cytotox – kills drug-selected multidrug resistant KB-V1 cells | KB-V1 MDR cells viability, CellTiter-Glo, 72 h | Potency, µM (top dose mostly 46.1 µM), usual class: cytotoxic | hit rate 3.4% among 400,000 | AID 1347076; also: % is scaled to controls: 0 for no effect and ±100 for the full control effect; nearly all actives have a fitted effect of over 60% in size
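Potencies derive from concentration-effect curves fitted to normalized luminescence (CellTiter-Glo) of KB-V1 cells treated for 72 h at 37 degrees C in phenol-red-free DMEM containing 10% FBS.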
MCF10A rereplic – inducers of DNA re-replication in MCF 10A breast cells. MCF 10A DNA re-replication, Hoechst nuclear intensity, 48 h. Potency, µM (top dose mostly 46.1 µM), for the others: at the top dose activity, positive = re-replication, most hits filed as activators. hit rate 2.9% among 350,000. AID 624296; also: % of control where 0% means no effect; nearly all actives have a fitted effect of over 50% in size
ELG1 FLuc counter – luciferase inhibition in cell-free luciferin readout for ELG1 hits; shares compounds with ELG1 DNA repair; cell-free firefly luciferase luminescence counter-screen, ViewLux; Potency, µM (titrated, usually from 46.1 µM), for inactives: at the top dose activity change, negative = inhibition, most hits filed as inhibitors; hit rate 3% among 350; also: % is scaled to controls: 0 for no effect and ±100 for the full control effect
ELG1-Luc inh – confirmation of human ELG1-dependent DNA repair inhibitors | shares compounds with ELG1 DNA repair | HEK293T ELG1-luciferase levels, luminescence; cells co-treated with 5-fluorouridine | Potency, µM (series often up to 46.1 µM), for inactives: top-dose activity change, negative = inhibition, actives largely listed as inhibitors | hit rate 68% among 670; also: % is scaled to controls: 0 for no effect and ±100 for the full control effect; nearly all actives have a fitted effect of over 55% in size
Target sequence (Q96QE3 whole entry, looked up): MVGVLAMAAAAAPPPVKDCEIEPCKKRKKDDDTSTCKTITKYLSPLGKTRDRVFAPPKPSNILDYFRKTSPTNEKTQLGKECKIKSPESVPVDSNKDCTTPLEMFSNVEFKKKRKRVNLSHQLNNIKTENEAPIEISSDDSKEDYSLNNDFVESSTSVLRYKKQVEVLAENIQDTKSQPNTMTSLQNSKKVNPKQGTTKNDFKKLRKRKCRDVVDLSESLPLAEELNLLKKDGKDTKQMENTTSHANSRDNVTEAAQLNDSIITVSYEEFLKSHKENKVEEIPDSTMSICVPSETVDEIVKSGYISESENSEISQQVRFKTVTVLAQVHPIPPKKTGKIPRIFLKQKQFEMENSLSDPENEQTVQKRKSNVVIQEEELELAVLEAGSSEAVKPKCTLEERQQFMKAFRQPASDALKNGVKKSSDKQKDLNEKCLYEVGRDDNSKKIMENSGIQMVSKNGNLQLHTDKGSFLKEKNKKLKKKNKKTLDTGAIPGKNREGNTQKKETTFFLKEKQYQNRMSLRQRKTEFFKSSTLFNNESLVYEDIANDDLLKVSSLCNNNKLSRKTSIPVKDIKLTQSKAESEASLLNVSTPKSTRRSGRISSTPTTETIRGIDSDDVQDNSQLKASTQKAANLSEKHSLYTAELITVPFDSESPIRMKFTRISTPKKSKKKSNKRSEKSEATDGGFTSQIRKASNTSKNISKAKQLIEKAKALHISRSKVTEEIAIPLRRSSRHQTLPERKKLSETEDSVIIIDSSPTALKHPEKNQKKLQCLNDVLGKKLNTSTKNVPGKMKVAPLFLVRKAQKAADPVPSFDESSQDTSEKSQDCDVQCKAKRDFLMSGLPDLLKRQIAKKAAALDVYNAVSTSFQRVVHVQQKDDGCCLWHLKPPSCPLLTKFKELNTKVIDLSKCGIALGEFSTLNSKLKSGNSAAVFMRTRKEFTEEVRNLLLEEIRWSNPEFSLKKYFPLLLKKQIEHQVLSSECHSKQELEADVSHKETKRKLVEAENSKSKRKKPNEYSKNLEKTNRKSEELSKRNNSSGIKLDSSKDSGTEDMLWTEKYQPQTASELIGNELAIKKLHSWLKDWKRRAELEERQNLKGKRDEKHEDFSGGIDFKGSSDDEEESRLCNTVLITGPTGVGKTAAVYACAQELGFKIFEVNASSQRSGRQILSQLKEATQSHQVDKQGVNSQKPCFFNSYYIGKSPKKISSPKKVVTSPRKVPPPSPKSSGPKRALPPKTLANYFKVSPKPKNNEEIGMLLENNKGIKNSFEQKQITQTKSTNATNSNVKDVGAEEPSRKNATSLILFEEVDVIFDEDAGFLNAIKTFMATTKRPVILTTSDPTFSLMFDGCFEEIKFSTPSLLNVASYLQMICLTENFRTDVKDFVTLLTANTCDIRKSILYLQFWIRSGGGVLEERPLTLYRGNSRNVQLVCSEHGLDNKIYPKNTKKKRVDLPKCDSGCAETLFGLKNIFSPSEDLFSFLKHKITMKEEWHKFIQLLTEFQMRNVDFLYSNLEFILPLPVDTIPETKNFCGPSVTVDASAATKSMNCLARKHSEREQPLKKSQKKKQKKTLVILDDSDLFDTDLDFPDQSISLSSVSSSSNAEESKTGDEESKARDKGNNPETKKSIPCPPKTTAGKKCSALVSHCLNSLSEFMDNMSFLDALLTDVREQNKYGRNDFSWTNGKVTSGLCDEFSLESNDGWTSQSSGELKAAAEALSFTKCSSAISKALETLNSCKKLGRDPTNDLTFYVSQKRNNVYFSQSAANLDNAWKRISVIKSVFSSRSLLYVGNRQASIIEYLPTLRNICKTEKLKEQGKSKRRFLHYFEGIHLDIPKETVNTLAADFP
ELG1-Luc MMS – confirmation of human ELG1 repair inhibitors, MMS stimulated | AID 624249 | hit rate 53% among 670 | shares compounds with ELG1 DNA repair | Potency, µM (doses to about 46.1 µM), inactives show at the top dose activity change, negative = inhibition, usual class: inhibitors | HEK293T luciferase-tagged ELG1 level, MMS stimulated; also: % is scaled to controls: 0 for no effect and ±100 for the full control effect; nearly all actives have a fitted effect of over 60% in size
ELG1 5FU viab – confirmation of ELG1 repair inhibitors: viability with 5FU. shares compounds with ELG1 DNA repair. cell viability with 5-FU, ELG1-dependent repair. Potency, µM (top dose mostly 46.1 µM), inactives show at the highest dose activity change, negative = viability loss, actives largely listed as cytotoxic. 670 tested, under 10 active. AID 624250;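 also: ELG1-luc HEK293T cells cotreated with 5-fluorouridine at 10 µM final; viability measured 16 h after compound addition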
ELG1 MMS viab – confirmation of ELG1 repair inhibitors: viability with MMS | shares compounds with ELG1 DNA repair | Cell viability with MMS, ELG1-dependent DNA repair | Potency, µM (titrated, usually from 46.1 µM), without a hit: top-dose activity change, negative = viability loss, usual class: cytotoxic | hit rate 33% among 670 | AID 624251;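 also: ELG1-luc HEK293T cells co-treated with 10 µM MMS; viability read 16 h after compound addition; % is scaled to controls: 0 for no effect and ±100 for the full control effect; nearly all actives have a fitted effect of over 60% in size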
ELG1 unstim viab – affects unstimulated cell viability, ELG1 hit counter-screen; shares compounds with ELG1 DNA repair; cell viability counter-screen, unstimulated, luminescence; Potency, µM (series often up to 45.9 µM), for inactives: top-dose activity change, negative = loss of viability, actives largely listed as cytotoxic; hit rate 8% among 900;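 also: compound exposure lasted 16 hours before reading; % is scaled to controls: 0 for no effect and ±100 for the full control effect; nearly all actives have a fitted effect of over 55% in size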
FLuc biochem – counter-screen for ELG1 repair inhibitors: firefly luciferase inhibition | shares compounds with ELG1 DNA repair | Potency, µM (series often up to 57.5 µM), without a hit: at the top dose activity, negative = inhibition, most hits filed as inhibitors | AID 624253 | hit rate 10% among 350 | purified firefly luciferase, luminescence counter-screen; also: % is scaled to controls: 0 for no effect and ±100 for the full control effect
The depositor's hits bear a star; i = inactive; u = inconclusive; x = no result shown; ! = not active in a repeat; [ ] = another dose, or the depositor's remark. Hits are enriched below; roughly 8.1% of the tested compounds scored in any of these assays. Calls follow the shape of the dose curve; as a rule, active = well fitted curve in the direction sought with a large enough effect; inconclusive = small, poorly fitted or top-dose-only effect, or another doubt; inactive = no such curve, though single readings can be large; an effect the other way counts as inactive or inconclusive. Potency is read from the fitted curve at half-maximal effect.

SMILES	ELG1 DNA repair	SW480 rerep	KB-3-1 cytotox	KB-V1 cytotox	MCF10A rereplic	others
CCc1ccc(OCC(=O)N2CCN(Cc3ccc4c(c3)OCO4)CC2)cc1	-19.8%	0.2%	i	u	u
Cc1ccc(-n2c(O)c(/C=N/N3CCCCC3c3cccnc3)c(=O)[nH]c2=S)cc1 (stereo not given)	u	-5.3%	i	i	-3.3%
O=c1[nH]c2ccccc2n1C1CCN(C(CCc2ccccc2)c2nnnn2Cc2ccccc2)CC1 (stereo not given)	x	x	u	6.51µM*	x
N#CC[N+]1(CCCNP2(=O)C=C(c3ccccc3)OC(c3ccccc3)=C2)CCOCC1	-12.7%	u	i	i	u
CCCCCCCCCC(=O)O[C@H]1CC[C@H]2[C@@H]3CCC4=CC(=O)CC[C@]4(C)[C@H]3CC[C@]12C	x	-5.6%	x	x	u
COc1ccc(/C(=N/OC(C)=O)c2nccc3cc(OC)c(OC)cc23)cc1OC	3.26µM*	-5.3%	i	i	5.4%	ELG1-Luc inh=u;ELG1-Luc MMS=1.9%;ELG1 5FU viab=u;ELG1 MMS viab=7.6%;ELG1 unstim viab=3.8%
O=C(Cn1ncc2c3ccccc3n(Cc3ccc(F)cc3)c2c1=O)N1CCC2(CC1)OCCO2	20.6µM*	3.9%	i	u	21.2%
Cc1cc(S(=O)(=O)NC(C)C)ccc1OCC(=O)N1CCN(Cc2ccc3c(c2)OCO3)CC1	-25.9%	-2.3%	16.4µM*	2.59µM*	-1.0%
COc1cccc(-n2c(C)nc3ccccc3c2=O)c1	16.5%	-0.9%	i	i	-2.0%
COc1cc2c(cc1OC)C1C(=O)c3c(cc4c(c3O)C=CC(C)(C)O4)OC1CO2 (stereo not given)	x	x	x	x	x	ELG1 FLuc counter=-2.8%;ELG1-Luc inh=u;ELG1-Luc MMS=0.706µM*;ELG1 5FU viab=-3.5%;ELG1 MMS viab=0.792µM*;ELG1 unstim viab=u;FLuc biochem=u
CCOC(=O)c1c(C=O)c2ccccc2n1Cc1ccccc1	-6.7%	u	u	20.6µM*	u
CN(c1ccc(OCC(=O)N2CCN(C/C=C/c3ccccc3)CC2)cc1)S(=O)(=O)c1cccs1	13µM*	u	u	i	u
Cc1ccc(OCC(=O)N2CCN(C3CCC(c4ccccc4)CC3)CC2)cc1 (stereo not given)	-1.8%	-2.1%	i	u	13µM*
CC1(O)CCC2C3CCC4=CC(=O)CCC4=C3C=CC21C (stereo not given)	x	4.0%	u	9.2µM*	u
CNC(C)Cc1ccccc1 (stereo not given)	15.1%	2.8%	i	i	-0.7%
C[N+]1=C(/C=C/Nc2ccccc2)C(C)(C)c2ccccc21	-19.2%	-3.9%	u	20.6µM*	9.9%
Nc1c(C(=O)OCC2CCCO2)c2nc3ccccc3nc2n1Cc1cccs1 (stereo not given)	u	9.4%	u	i	u
C[C@]12CCC(=O)C=C1CCC1C2CC[C@@]2(C)C1CC[C@@H]2O (stereo not given in full)	0.0%	4.5%	4.61µM*	2.31µM*	4.8%
CC(=O)OC1CCC23C(=O)OC45CCC(C6=CC(=O)OC6)C4(C)CCC2C5CCC3(O)C1 (stereo not given)	x	x	x	x	x	ELG1-Luc inh=1.25µM*;ELG1-Luc MMS=0.628µM*;ELG1 5FU viab=u;ELG1 MMS viab=1.25µM*;ELG1 unstim viab=0.445µM*
CCOC(=O)c1ccc(N=C(CC)c2c(O)n(C)c(=O)n(C)c2=O)cc1	-18.5%	-2.6%	i	i	-0.9%
CC(=O)OC1CC[C@]2(C)C(CCC3C2CC[C@]2(C)C(C4=CC(=O)OC4)C(OC(C)=O)CC32O)C1 (stereo not given in full)	x	x	x	x	x	ELG1-Luc inh=1.41µM*;ELG1-Luc MMS=0.888µM*;ELG1 5FU viab=u;ELG1 MMS viab=1.25µM*;ELG1 unstim viab=0.628µM*
COc1ccc(NC(=O)N2C[C@@H]3C[C@@H](C2)c2cccc(=O)n2C3)cc1	12.3%	-36.7%	i	i	5.3%
Cc1cc(NC(=O)COC(=O)c2c(C)nn(Cc3ccccc3)c2C)no1	-8.1%	2.9%[9.22 µM]	u	u	-0.4%
CCCCCn1c(=O)c(C(=O)Nc2nc(CC(=O)OCC)cs2)c(O)c2ccccc21	u	-3.4%	i	6.51µM*	-2.7%
CCCCCCCCCC(=O)O[C@H]1CC[C@H]2[C@@H]3CCC4=CC(=O)CC[C@@H]4[C@H]3CC[C@]12C	x	-3.8%	x	x	-8.6%
SMILES	ELG1 DNA repair	SW480 rerep	KB-3-1 cytotox	KB-V1 cytotox	MCF10A rereplic	others
CCN(CC)c1ccc(N=Cc2c(O)n(Cc3ccco3)c(=O)[nH]c2=O)cc1	-2.2%	69.7%	i	i	25.9µM*
C=CCN1CC[C@]23c4c5ccc(O)c4OC2C(O)CC[C@@]3(O)[C@H]1C5 (stereo not given in full)	0.4%	-5.4%	i	i	-6.1%
O=C(c1cc(C(=O)NCc2ccc(Cl)cc2)c(=O)n(Cc2ccc(Cl)cc2)c1)c1cc(F)ccc1O	u	11.2%	u	7.31µM*	11.3%
CC(C)(C)OC(=O)N(CCc1ccccc1)Cc1ccc(OCc2cccc(NC(=O)c3ccccc3)c2)cc1	x	u	i	i	-5.5%
CN1CCN(C(=O)COc2ccc(S(=O)(=O)Nc3ccc(F)cc3)cc2)CC1	6.1%	u	i	i	u
CC12CC[C@H]3[C@@H](CCC4(O)C[C@H](O)CCC34/C=N/NC(=O)c3ccccc3[N+](=O)[O-])C1(O)CCC2C1=CC(=O)OC1 (stereo not given in full)	-27.0%	7.5%	9.2µM*	u	16.4µM*
